We go through 89 sequences from the supplement of paper PMC11417369.

± gives the standard deviation of the averaged measurements. The full ranking holds about 25,000 sequences; the median of “ln(normalized median fluorescence intensity)” is about 10, and the highest 2% start at about 12. The full list was thinned out, with the highest values kept by preference.

The subject of the experiment is PfAP2-G AP2 domain (GST-tagged). The experiment can be described thus: gcPBM binding intensity (ln(normalized median fluorescence intensity)); higher = stronger DNA binding. An outline of the steps:
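GST-fused DNA-binding domains of P. falciparum, expressed in E. coli, were applied at about 25 μg on average for 1 h to an Agilent 4 × 180k array of primer-extended double-stranded 36-bp intergenic genomic probes and negative controls. Binding intensity is the highest Masliner-normalised natural-log median intensity across replicate spots of either probe orientation, measured with Alexa488 anti-GST antibody and a 488 nm scan.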
“TGTTGTATTGAAGCTAAAAAATGAGGCAAAAAAAAA [CACACA_negctrl_site1189]”: the “gcPBM binding intensity (ln)” value was 10.2 ± 0.26. As to “CAACATTTGATAAACACACAGAAGTATAAATATATA [CACACA_site2365]”, the “gcPBM binding intensity (ln)” value worked out at 10.24 ± 0.035. With “AAAAATATAATATAATGTACACATAAACAAAAAAAA [XGTACX_site3658]” the figure was 11.4 ± 0.84; with “TTTTTTAAAAATAACTGTACAGAGGCTGTTAGGATA [XGTACX_site2521]”, 11 ± 0.4. As to “ACCTTAAATAATACATGTACAAAAAAATTTATAATA [XGTACX_site1043]”, the “gcPBM binding intensity (ln)” value is 11 ± 0.49. Turning to “AATTATTTTATGAAAAGTACACATTGTTTTAATTCT [XGTACX_site4506]”, the “gcPBM binding intensity (ln)” value worked out at 11.4 ± 0.98. Under “TAGTAACTTGTATTCACACAAATTATATTATATTAC [CACACA_site5041]” stands 9.965 ± 0.021; under “AATTTGAAATAAAGTAGTACAGTATATAAAAATATA [XGTACX_site128]”, 11.8 ± 1.1; under “TATACTTTATATATTTTGTATATATATTTTTTTTAT [TGCATGCA_negctrl_site530]”, 9.645 ± 0.035. Under “CCAGTGTGCACCTTGCGTACATATTAAATTAATTAA [XGTACX_site3729]” stands 11.5 ± 0.96; under “TTGGGCATAATGTCATGTACACAAATAATTCTTTAT [XGTACX_site861]”, 11.5 ± 1; under “TTTATTTTATTTTCATGTACAAAAGGGGAATAATAA [XGTACX_site2704]”, 10.9 ± 0.71. For the sequence “AAAAGTGTATGTAGGTGTACTTTTTATTTCTTCTTT [XGTACX_site8819]”, the “gcPBM binding intensity (ln)” value came to 11.6 ± 0.98.

For “ACAAAAATGAGATGGTGTACGCACAAATAAATAATA [XGTACX_site5221]”, the “gcPBM binding intensity (ln)” value amounted to 11.7 ± 0.79. With “ATAATTAAATAAAAAAGTACACATACATCATAATGC [XGTACX_site7656]” the figure was 11.5 ± 0.87; with “CTACACACTTATAAATGTACAGGATTTAAGTATATG [XGTACX_site8245]”, 10.9 ± 0.49; with “TAAGAAATAAATAGTACACACATAGACACCCACCGA [CACACA_site1516]”, 11.5 ± 0.93. Under “ATATATACGTATGAATGTATATTTGTTTGATTTTTT [CACACA_negctrl_site835]” stands 9.88 ± 0.12; under “TAAATATAAGTGTACATACACACTTTACAATCTCAT [CACACA_site3006]”, 11.3 ± 0.72; under “CAACAAAAATTATTTACACACAAAAGGCAAGGAAAT [CACACA_site1971]”, 10.5 ± 0.28. Under “TTCTATATTATATATGCATGTGTTATTCTTATTTTC [TGCATGCA_site92]” stands 9.87 ± 0.057; under “AAAAAATACCAAAGGGGTACTTACACATAATACTTA [XGTACX_site2111]”, 11.4 ± 1.1.

For the sequence “CCATTTATTATTTGGGGTACATTTAATTAATATTTT [XGTACX_site5940]”, the “gcPBM binding intensity (ln)” value turned out to be 11.5 ± 1.

Regarding “TTTATATGTATTAAGTGTACACATATAATGTGTTTG [XGTACX_site6629]”, the “gcPBM binding intensity (ln)” value stood at 11.5 ± 0.86. With “AATTATTCTATATATTGTACATGTTTGTTTTTTTTT [XGTACX_site3130]” the figure was 10.9 ± 0.42; with “AATTAGATGGATAAATGTACATAATGTGAATATATT [XGTACX_site86]”, 11 ± 0.4; with “TATTTAAATTAATATTGTACATATATTTATAATATA [XGTACX_site6109]”, 11.1 ± 0.71. Under “TAATATAATAGAAGTGTACACACATATTTATGGGTG [CACACA_site9023]” stands 11.6 ± 0.93; under “AATAGTAAAAATCACTGTACGTTTATTTTTAAAATG [XGTACX_site1035]”, 11.7 ± 0.91; under “TTTTTTTTAAGAGATAGTACATAAATATTATAATAT [XGTACX_site4685]”, 11.1 ± 0.86. Under “CAATTTATAAAGAAAACACACATATACATAAATACA [CACACA_site4829]” stands 10.2 ± 0.16; under “ATCTTAGTTGAAATATAGAATTTATAATAAAAGTTA [GTGCAC_negctrl_site122]”, 9.595 ± 0.064; under “ATATCGAAAATTTGGTGTACATTTTTATTTGTTCAA [XGTACX_site3094]”, 11.5 ± 0.93. With “GTGTAATATGAAATGTGTACACACGCACACACAAAA [XGTACX_site6180]”, the “gcPBM binding intensity (ln)” value stood at 11.7 ± 1.1.

For the sequence “TAAAGTAAAGACATACTTATTTTCCATCCACTTCTT [CACACA_negctrl_site1288]”, the “gcPBM binding intensity (ln)” value worked out at 10 ± 0.18. Turning to “TAATATAGTATAGTATGTACATATAATTAGAATATT [XGTACX_site4053]”, the “gcPBM binding intensity (ln)” value came to 11.3 ± 0.77. With “AAAAAATGCGACATGTGTACACATATATATATATAT [XGTACX_site1679]”, the “gcPBM binding intensity (ln)” value amounted to 11.8 ± 0.99. Under “TTAAAAAAAAAAAAAAGTACACACTTATAAAATATT [XGTACX_site1630]” stands 11.6 ± 0.91; under “GTAAATACACATATGTGTACATATATATATATATAT [XGTACX_site3696]”, 11.5 ± 0.86. With “ATATGATCATTTTATCATTTTGCTTTTTCTTTTTTT [CACACA_negctrl_site1325]” the figure was 9.4 ± 0.42. Under “TTAACTTATTTGTAAAGTACATTAATAAAAAGAAAA [XGTACX_site1588]” stands 11.1 ± 0.42; under “ACATAATAAAAATAAATTCATAAGTAAATAAATAAA [TGCATGCA_negctrl_site186]”, 9.88 ± 0.24. For “ATTTAAAAAATATATTGTACATATTTTATTATGTTT [XGTACX_site2984]”, the “gcPBM binding intensity (ln)” value amounted to 11 ± 0.63.

With “TTTCCTTATTAAAACACACAAATACATTATTTAATC [CACACA_site7080]”, the “gcPBM binding intensity (ln)” value is 9.875 ± 0.035. Under “TATATTATTATGCATAGTACGTACTGTGATAAGAAT [XGTACX_site2956]” stands 11.4 ± 0.8.

Take “ATATATGAAAATATATGTACACAACATATAAAATAG [XGTACX_site5132]”: the “gcPBM binding intensity (ln)” value was determined as 11.4 ± 0.83. With “AAATTATATATGATGTGTACATAAATATATACACAT [XGTACX_site8761]” the figure was 11.4 ± 0.83; with “AAAGATAAAATATATACACACACATAAATACGTACA [CACACA_site8275]”, 11.3 ± 0.88; with “TTGGATGATTAAGGGGGACACACGTTTATATATTTA [CACACA_site338]”, 11.4 ± 0.79.

As to “TATATAATATATATATGTACACATATACATTTTTAT [XGTACX_site2832]”, the “gcPBM binding intensity (ln)” value turned out to be 11.5 ± 0.97. On to “CATATGTAGGGAACAATATAATATGCTTTGAATATG [GTGCAC_negctrl_site524]”, for which the “gcPBM binding intensity (ln)” value stood at 10.2 ± 0.14. For the sequence “CCATGTCAAACATTTGCACACAAAAAAATAAAAATT [CACACA_site4546]”, the “gcPBM binding intensity (ln)” value is 10.2 ± 0.31. As to “AAAAAAAAAAAGTACACACATACATATAAATATATA [CACACA_site1809]”, the “gcPBM binding intensity (ln)” value was 11.6 ± 0.95. Under “AAAAATATATAATAAAGTACACATAAATGAATAAAT [XGTACX_site329]” stands 11.5 ± 0.81; under “GATATATATATTCACACACACATGGAAATATATATA [CACACA_site382]”, 9.88 ± 0.028; under “GATTATTATTATAAGGGTACAAATATTTAATAAAAA [XGTACX_site7144]”, 11 ± 0.57. Consider “GGTGTTAAAAAATACACACACAAAAAAAAAAAAAAA [CACACA_site138]”, for which the “gcPBM binding intensity (ln)” value came to 9.95 ± 0.51. With “TTTGTTTTATGTGGTTGTACACAAATACAATTTAAA [XGTACX_site5156]” the figure was 11.6 ± 1.1; with “AAAAAAATAATAAAATGTACAAATAAACACATAAAG [XGTACX_site5102]”, 10.8 ± 0.39. Under “GGTATATAAAAATATTGTACTTAAAAAAATATGTAT [XGTACX_site6253]” stands 11.4 ± 0.99; under “TAAATAATATAATTATGTACGTATTTCTTTATTTTA [XGTACX_site8410]”, 11.4 ± 0.83; under “GAAAATACGTTTAATCGTACATATATATAATATATA [XGTACX_site4243]”, 11.1 ± 0.88. On to “TATTTCAAATGTTATGTGCACATATTAATCCTACTT [GTGCAC_site9738]”, for which the “gcPBM binding intensity (ln)” value stood at 10.5 ± 0.28. Under “ATATGTATTAAGTGTACACATATAATGGGTTTTCTT [CACACA_site5328]” stands 11.6 ± 0.73; under “TTTTTTAAATTTTGAATTATAACTACATTAAAGAAA [GTGCAC_negctrl_site279]”, 9.8 ± 0.33; under “TTTCATAACAAAAAAGTGCAAAATAGCACGAACATT [GTGCAC_site9703]”, 10.3 ± 0.16. Under “AAACGATTACTGTGTACACACATAGTTATAAACATA [CACACA_site5195]” stands 11.5 ± 0.72. With “TCTGTAGTTTTTTACAGTACTTTTAGGTAATACATA [XGTACX_site7417]” the figure was 11 ± 0.79; with “AAAAATGTGCACACGCGTACACACAAAAAAAGAAAA [XGTACX_site4097]”, 11.5 ± 0.79.

For “CTCAATATATTTGATTTACACACTTACAATGTATAT [CACACA_site8982]”, the “gcPBM binding intensity (ln)” value was 10.04 ± 0.078. With “AAGTACATACATAAAACACACACATATATATATATA [CACACA_site8541]” the figure was 10.5 ± 0.35. With “TTTTATGGAAAGTGTTGTACATATTTTTGTATATGT [XGTACX_site7356]” the figure was 11.4 ± 0.76; with “ATGGACTTTTATAGTTGTACATACTATGAGAACTTT [XGTACX_site2800]”, 11.7 ± 0.85; with “CACTTTTTTTAAATGTGTACGTATATGAAAATATCA [XGTACX_site4854]”, 11.7 ± 1. Regarding “CTTTATATATAGTGTACACATTAAACAAATCTCAAT [CACACA_site5845]”, the “gcPBM binding intensity (ln)” value came out at 11.6 ± 1. With “ATAAATACATTAAAATGTACATAAAAATATTACTGG [XGTACX_site1484]” the figure was 11.2 ± 0.67; with “AAATATATATAAGCGTGTACACATTCTGAGTGTTGT [XGTACX_site1088]”, 11.7 ± 1.1; with “AAGGAACTATAATATACACACATAAGTGTACTTATA [CACACA_site7816]”, 11.5 ± 1. Under “CAACATTTATATTTTACACACATCATTTAAGCGCTT [CACACA_site992]” stands 10.09 ± 0.078; under “ATTTTAGATGAAAAAGCACACAACATATATATATAT [CACACA_site2295]”, 10.2 ± 0.43. Under “CACCCACCCACATACACACACATACACATATATATA [CACACA_site1722]” stands 10.2 ± 0.25; under “TAAAGAAAAAAATGTTGTACTTTATGAAACATATTT [XGTACX_site412]”, 11.2 ± 0.79; under “TATGATTTTTATATATGTACGTATGGTGTTTTACAA [XGTACX_site6100]”, 11.3 ± 0.53.

For “AAAGGTGTATATAATACACACGTGTGATTAAAATTG [CACACA_site8104]”, the “gcPBM binding intensity (ln)” value was found to be 10.13 ± 0.064. Under “TATAATAATAATTATTGTACGATTAGGTTAATTCAT [XGTACX_site1984]” stands 11.1 ± 0.7; under “AGCATAAACAATTTTTGAAAAAATATACACTCATAG [CACACA_negctrl_site890]”, 9.935 ± 0.007; under “TGGAATAATCCGCGTACACACATATATATATTAAGA [CACACA_site4253]”, 11.6 ± 0.87. As for “AATGTTAAAAATGAAAGTACATGGAATTTATTATTT [XGTACX_site4095]”, the “gcPBM binding intensity (ln)” value is 11 ± 0.56. Under “TTGTAATTATTAAACACACACAAAATATATATAATA [CACACA_site2523]” stands 10.3 ± 0.18.
